“And” between values parts separate entries of the source, which are not always exact repeats. Identical values can stand only once. The panel holds about 83,000 compounds, 20% with a hit somewhere; the sample as a whole holds those more often.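 Activity criterion: percent growth below 10, measured after cells in 96-well plates were exposed to a single compound concentration for 48 hours.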 Unmarked numbers belong to inactive results. The source made the active and inactive calls.

In this assay the test system is MDA-MB-468 breast. Description: NCI-60 one-dose screen, 48 h (100 = growth as untreated, 0 = no growth, -100 = all killed). To be noted: 10 µM unless noted.
Take `CCOC(=O)C(CC)n1c(=O)c2cc(OC)c(OC)cc2c2cnc3[nH]ccc3c21` (stereo not given): the growth was 84.2%.
In the case of `C=CCCC(=O)N1C=CC(=O)[C@H](O)[C@@H]1/C=C/c1ccccc1` it was 4.99% [100 µM] (active); in that of `CC(=O)Nc1ccc(CC#N)cc1Br`, 102%; in that of `O=C1CC(c2cccc(F)c2)c2c(n[nH]c2-c2ccc(Cl)cc2)N1` (stereo not given), 68.4%.
In the case of `O=C(CSc1nc2sc3c(c2c(=O)n1-c1ccccc1)CCCCC3)N/N=C/c1ccc(F)cc1` it was -3.84% (active); in that of `CCc1ccc(-c2nnc(COc3ccc(-c4nc5ccc(C)cc5[nH]4)cc3OC)o2)cc1`, 63.1%.
In the case of `C=CCOc1ccc(N=NC(C#N)C#N)cc1` it was 30.3%.
Consider `COc1cc2c(cc1OC)[C@H](C(=O)O)[C@@H](c1ccc(OC(C)C)c(OC)c1)N(C)C2=O`, for which the growth was 105%.
As for `COc1cc(-c2nc(-c3nnc(-c4ccc(F)c(Cl)c4)o3)c3ccccn23)cc(OC)c1OC`, the figure is 52.5%.
On to `Nc1ccc(N)c2c1C(=O)c1cccc([N+](=O)[O-])c1C2=O`, for which the growth was 54.8%.
As for `CCN1CCN(C(=O)[C@@]2(C)CC[C@]3(C)CC[C@]4(C)C(=CC(=O)[C@@H]5[C@@]6(C)CC[C@H](OC7C[C@@H](O)[C@@H](O)C(C)O7)C(C)(C)[C@@H]6CC[C@]54C)[C@@H]3C2)CC1` (stereo not given in full), the figure is 16.9%.
In the case of `Nc1nnc2cc(Cl)ccc2n1`, the growth was 101%.
In the case of `CC(C)(C#N)N1CCN(c2ccccc2Cl)CC1` it was 103%; in that of `C/C(=N\NC(=O)Nc1ccccc1)c1nnn(-c2ccc([N+](=O)[O-])cc2)c1C`, 104%; in that of `CCOc1ccc(-n2nc(C(=O)Nc3ccccc3)nc2-c2cc(OC)c(OC)c(OC)c2)cc1`, 42.5%.
In the case of `O=C(/C=C/C(=O)c1ccccc1)c1ccccc1` it was 107%; in that of `Clc1ccc2c(NCCCCNc3nc(N4CCOCC4)nc4ccccc34)ccnc2c1`, 24.9%.
In the case of `CCC1CCC(C)NC1` (stereo not given) it was 92.4%.
On to `C=C(C)[C@@H]1CC[C@]2(C(=O)Nc3ccccn3)CC[C@]3(C)[C@H](CC[C@@H]4[C@@]5(C)CCCNC(C)(C)[C@@H]5CC[C@]43C)[C@@H]12`, for which the growth was -13.8% (active).
In the case of `O=C1C(Cl)=C(Cl)C(=O)c2c1nc1n2CCCC1` it was 96.7%; in that of `O=C(NCc1cccnc1)c1ccc([N+](=O)[O-])o1`, 69.5%; in that of `CCCCCCCCCCCCCCCCCCOc1ccccc1CC(=O)OCC[N+]1(C)CCCC1`, -23.8% (active).
In the case of `CC(CN(C)C)CN1c2ccccc2Sc2ccccc21` (stereo not given) it was 40.2% and 73.1% and 64%; in that of `COC1=CC(c2ccc[nH]2)=N/C1=C\c1[nH]c(C)c(C(=O)CCCCCCCCC(=O)O[C@H]2CC[C@H]3C4CCc5cc(O)ccc5C4CC[C@]23C)c1C` (stereo not given in full), 37.5%.
In the case of `Clc1ccc(Nc2nnc(COc3ccccc3)c3ccccc23)cc1` it was -16.9% (active); in that of `Cc1cc(Nc2ncnc3ccc(NC4=NC(C)(C)CO4)cc23)ccc1Oc1ccn2ncnc2c1`, -60.6% (active); in that of `COc1cc(/C=N/n2cnc3oc(-c4ccccc4)cc3c2=N)cc(CN2CCN(C)CC2)c1O`, 91.9%.
In the case of `CC[C@]12C=CCN3CC[C@@]4(c5ccc(OC)cc5N(C)[C@H]4[C@@](O)(C(=O)OC)[C@@H]1OC(=O)CCC(=O)N[C@H](Cc1c[nH]c4ccccc14)C(=O)OC)[C@@H]32`, the growth was -42.6% [100 µM] (active).
Consider `O=C(NCc1ccccc1)c1ccc2c(c1)NC(=O)[C@@H]1CCCN21`, for which the growth is 103%.
As to `CCCCC[C@H]1C/C=C2/C(=O)C=C[C@@H]2C/C=C\CCCC(=O)O1`, the growth was -50.6% (active).
In the case of `Cc1cc(Cc2cc(C)c(N)cc2N)c(N)cc1N` it was 95.4%.
As for `ClC1=C(Br)C(Br)(Br)C(=C(Br)Br)C1(Br)Br`, the figure is 74.4%; as for `Nc1ccccc1NS(=O)(=O)c1ccc(Cl)cc1`, 99.1%; as for `C=C[C@]1(C)C=C2C(=O)[C@@]3(O)OC(=O)[C@@]4(CCCC(C)(C)[C@H]34)[C@@]2(O)CC1`, -84.4% (active).
In the case of `CCN1CCN(c2nc(NNC(=O)c3ccccc3)nc(N3CCN(C(c4ccccc4)c4ccccc4)CC3)n2)CC1` it was 7.71% (active); in that of `Nc1nccc2c1ccn2-c1ccc(NC(=O)c2ccc(N3CCOCC3)c(C(F)(F)F)c2)cc1`, 27.6%.
For the compound `O=S(=O)(CCN1CCOCC1)Nc1cncc(-c2ccc3ncnc(Nc4ccc(F)c(Cl)c4)c3c2)c1`, the growth was -23.1% (active).
In the case of `COc1cc(C2C=C(C)N=C3SC(C)=NN32)cc(OC)c1OC` (stereo not given) it was 106%.
In the case of `COc1ccc(/C=N\Nc2ccc([N+](=O)[O-])cn2)cc1OC` it was 79.1%; in that of `O=C(Nc1nc2ccc([N+](=O)[O-])cc2s1)Nc1ccccc1Cl`, 58.5%.
